# According to PubChem BioAssay (NCATS):
# Results filed as inconclusive are left out. Where a call stands in place of a potency, no number is given. Activity calls are given as the source filed them. Calls come from the whole dose curve; as a rule, active = well fitted inhibition curve with a large enough effect; inconclusive = small, poorly fitted or top-dose-only effect; inactive = flat fitted curve, though single readings scatter.
# Columns and labels:
# Experiment in all cases: qHTS profiling for inhibitors of Plasmodium falciparum proliferation (AID 504749); note: nearly all actives have a fitted effect of over 60% in size
# Conditions in all cases: P. falciparum in erythrocytes, SYBR Green DNA, 72 h; series mostly up to 28.7 µM
# CP269 = test system: CP269
# In short: (§1)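 Three-day growth assay of blood-stage parasites in erythrocytes (0.3% parasitemia, 2.5% hematocrit) at 37 C, 5% CO2, quantified by SYBR Green DNA staining after overnight detergent lysis.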
# CP286 = test system: CP286
# In short: as §1
# CP291 = test system: CP291
# In short: as §1
# CP297 = test system: CP297
# In short: as §1
# CP305 = test system: CP305
# In short: as §1
# CP315 = test system: CP315
# In short: as §1
# CP325 = test system: CP325
# In short: as §1
# CP329 = test system: CP329
# In short: as §1
# CP335 = test system: CP335
# In short: as §1
# DFO2036 = test system: DFO2036
# In short: as §1
# DIV14 = test system: DIV14
# In short: as §1
# DIV17 = test system: DIV17
# In short: as §1
# DIV30 = test system: DIV30
# In short: as §1
# Dd2 = test system: Dd2
# In short: as §1
# ECU = test system: ECU
# In short: as §1
# FAB9 = test system: FAB9
# In short: as §1
# GB4 = test system: GB4
# In short: as §1
# HB3 = test system: HB3
# In short: as §1
# ICS = test system: ICS
# In short: as §1
# JCK = test system: JCK
# In short: as §1
# Potency is the fitted concentration of half-maximal effect.
Compound,Potency (CP269),Potency (CP286),Potency (CP291),Potency (CP297),Potency (CP305),Potency (CP315),Potency (CP325),Potency (CP329),Potency (CP335),Potency (DFO2036),Potency (DIV14),Potency (DIV17),Potency (DIV30),Potency (Dd2),Potency (ECU),Potency (FAB9),Potency (GB4),Potency (HB3),Potency (ICS),Potency (JCK)
Nc1ccncc1,inactive,inactive,inactive,inactive,inactive,inactive,inactive,inactive,inactive,inactive,inactive,inactive,inactive,inactive,inactive,inactive,inactive,inactive,inactive,inactive
CC(=O)[C@H]1CC[C@H]2[C@@H]3CC[C@H]4C[C@](C)(O)CC[C@]4(C)[C@H]3CC[C@]12C,inactive,inactive,inactive,inactive,inactive,inactive,inactive,inactive,inactive,inactive,inactive,inactive,inactive,inactive,inactive,inactive,inactive,inactive,inactive,inactive
CC1NCCOC1c1ccccc1 (stereo not drawn),inactive,inactive,inactive,inactive,inactive,inactive,inactive,inactive,inactive,inactive,–,inactive,inactive,inactive,inactive,inactive,–,inactive,inactive,inactive
O=C1NCN(c2ccccc2)C12CCN(CC1COc3ccccc3O1)CC2 (stereo not drawn),inactive,inactive,inactive,inactive,inactive,inactive,inactive,inactive,inactive,inactive,inactive,–,inactive,inactive,inactive,inactive,inactive,inactive,8.91 µM (active),inactive
O=P1(NCCCl)OCCCN1CCCl (stereo not drawn),inactive,inactive,inactive,inactive,inactive,inactive,inactive,inactive,inactive,inactive,inactive,inactive,inactive,inactive,inactive,inactive,inactive,inactive,inactive,–
CCCC1CCCCN1 (stereo not drawn),inactive,inactive,inactive,inactive,inactive,inactive,inactive,inactive,inactive,inactive,inactive,inactive,inactive,inactive,inactive,inactive,inactive,inactive,inactive,inactive
O=C(NC(O)C(Cl)(Cl)Cl)NC(O)C(Cl)(Cl)Cl (stereo not drawn),inactive,inactive,inactive,inactive,inactive,inactive,inactive,inactive,inactive,inactive,inactive,inactive,inactive,inactive,inactive,inactive,inactive,inactive,inactive,inactive
CCC(COC(=O)c1cc(OC)c(OC)c(OC)c1)(c1ccccc1)N(C)C (stereo not drawn),inactive,inactive,inactive,inactive,inactive,inactive,inactive,inactive,inactive,inactive,inactive,inactive,inactive,inactive,inactive,inactive,–,inactive,inactive,inactive
C=C1CC[C@@]2(O)[C@H]3Cc4ccc(O)c5c4[C@@]2(CCN3CC2CC2)[C@H]1O5,inactive,inactive,inactive,inactive,inactive,inactive,inactive,inactive,inactive,inactive,–,inactive,inactive,–,inactive,inactive,–,inactive,inactive,inactive
CC[N+](CC)(CC)CC,inactive,inactive,inactive,inactive,inactive,inactive,inactive,inactive,inactive,inactive,inactive,inactive,inactive,inactive,inactive,inactive,inactive,inactive,inactive,inactive
CN1CCN(C(=O)O[C@H]2c3nccnc3C(=O)N2c2ccc(Cl)cn2)CC1,inactive,inactive,inactive,inactive,inactive,inactive,inactive,inactive,inactive,inactive,inactive,inactive,inactive,inactive,inactive,inactive,inactive,inactive,inactive,inactive
NP(N)(=O)NC(=O)c1ccc(F)cc1,inactive,inactive,inactive,inactive,inactive,inactive,inactive,inactive,inactive,inactive,inactive,inactive,inactive,inactive,inactive,inactive,inactive,inactive,inactive,inactive
NCC(CC(=O)O)c1ccc(Cl)cc1 (stereo not drawn),inactive,inactive,inactive,inactive,inactive,inactive,inactive,inactive,inactive,inactive,inactive,inactive,inactive,inactive,inactive,inactive,inactive,inactive,inactive,inactive
CC(=O)Nc1cc([As](=O)(O)O)ccc1O,inactive,inactive,inactive,inactive,inactive,inactive,inactive,inactive,inactive,inactive,inactive,inactive,inactive,inactive,inactive,inactive,inactive,inactive,inactive,inactive
Cc1ncc(CNC(=O)N(CCCl)N=O)c(N)n1,inactive,inactive,inactive,inactive,inactive,inactive,inactive,inactive,inactive,inactive,inactive,inactive,inactive,inactive,inactive,inactive,inactive,inactive,inactive,inactive
CN(C)CCc1ccc(O)cc1,inactive,inactive,inactive,inactive,inactive,inactive,inactive,inactive,inactive,inactive,inactive,inactive,inactive,inactive,inactive,inactive,inactive,inactive,inactive,inactive
CC(=O)[C@H]1CC[C@H]2[C@@H]3CC[C@H]4C[C@H](O)CC[C@]4(C)[C@H]3C(=O)C[C@]12C,inactive,inactive,inactive,inactive,inactive,inactive,inactive,inactive,inactive,inactive,inactive,inactive,inactive,inactive,inactive,inactive,inactive,inactive,inactive,inactive
CN1C(=S)CN=C(c2ccccc2)c2cc(Cl)ccc21,inactive,inactive,inactive,inactive,inactive,inactive,inactive,inactive,inactive,inactive,inactive,inactive,inactive,inactive,inactive,inactive,inactive,inactive,inactive,inactive
NCCc1cc(O)c(O)cc1O,inactive,inactive,inactive,inactive,inactive,inactive,inactive,inactive,inactive,inactive,inactive,inactive,inactive,–,inactive,inactive,inactive,inactive,inactive,inactive
Oc1ccccc1-c1ccccc1,inactive,inactive,inactive,inactive,inactive,inactive,inactive,inactive,inactive,inactive,inactive,inactive,inactive,inactive,inactive,inactive,inactive,inactive,inactive,inactive
CCOC(=O)C1(c2ccccc2)CCN(CCC(C#N)(c2ccccc2)c2ccccc2)CC1,4.26 µM (active),2.82 µM (active),4.26 µM (active),5.36 µM (active),4.78 µM (active),4.78 µM (active),4.26 µM (active),3.79 µM (active),3.38 µM (active),2.82 µM (active),4.78 µM (active),6.75 µM (active),6.75 µM (active),8.91 µM (active),3.98 µM (active),–,3.38 µM (active),5.01 µM (active),2.24 µM (active),–
COc1ccccc1N1CCNCC1,inactive,inactive,inactive,inactive,inactive,inactive,inactive,inactive,inactive,inactive,inactive,inactive,inactive,inactive,inactive,inactive,inactive,inactive,inactive,inactive
NCC(O)c1ccc(O)cc1 (stereo not drawn),inactive,inactive,inactive,inactive,inactive,inactive,inactive,inactive,inactive,inactive,–,inactive,inactive,inactive,inactive,inactive,inactive,inactive,inactive,inactive
Oc1cccc2cccnc12,inactive,inactive,inactive,inactive,inactive,inactive,inactive,inactive,inactive,inactive,inactive,inactive,inactive,inactive,inactive,inactive,inactive,inactive,inactive,inactive
FC(F)(F)c1cccc(C2=CCN(CCc3ccc4ccccc4c3)CC2)c1,inactive,inactive,inactive,inactive,inactive,inactive,inactive,inactive,inactive,inactive,inactive,inactive,inactive,inactive,inactive,inactive,inactive,inactive,inactive,inactive
CC(C)CC(N(C)C)C1(c2ccc(Cl)cc2)CCC1 (stereo not drawn),inactive,inactive,inactive,inactive,inactive,inactive,inactive,inactive,inactive,inactive,inactive,inactive,inactive,inactive,inactive,inactive,inactive,inactive,inactive,inactive
